What was measured:
Format in all cases: functional
[1] = target: Solute carrier family 2, facilitated glucose transporter member 1 (Homo sapiens) (UniProt P11166); assay: ST_JUDE_LEISH: Cytotoxicity at 2uM final concentration against transgenic Leishmania Mexicana promastigotes LmGLUT1 that are glucose transport deficient and complemented with the human glucose transporter GLUT1. Activity is measured by DNA content using SYBR green in vitro
[2] = target: Hexose transporter 1 (Plasmodium falciparum) (UniProt O97467); assay: ST_JUDE_LEISH: Cytotoxicity at 2uM final concentration against transgenic Leishmania Mexicana promastigotes LmPfHT that are glucose transport deficient and complemented with the Plasmodium falciparum hexose transporter. Activity is measured by DNA content using SYBR green in vitro
[3] = target: Glucose transporter (Leishmania mexicana) (UniProt O61059); assay: ST_JUDE_LEISH: Cytotoxicity at 2uM final concentration against transgenic Leishmania Mexicana promastigotes LmGT2 that are glucose transport deficient and complemented with the L. Mexicana glucose transporter 2. Activity is measured by DNA content using SYBR green in vitro

Sequence of Solute carrier family 2, facilitated glucose transporter member 1 (Homo sapiens) (P11166 whole entry): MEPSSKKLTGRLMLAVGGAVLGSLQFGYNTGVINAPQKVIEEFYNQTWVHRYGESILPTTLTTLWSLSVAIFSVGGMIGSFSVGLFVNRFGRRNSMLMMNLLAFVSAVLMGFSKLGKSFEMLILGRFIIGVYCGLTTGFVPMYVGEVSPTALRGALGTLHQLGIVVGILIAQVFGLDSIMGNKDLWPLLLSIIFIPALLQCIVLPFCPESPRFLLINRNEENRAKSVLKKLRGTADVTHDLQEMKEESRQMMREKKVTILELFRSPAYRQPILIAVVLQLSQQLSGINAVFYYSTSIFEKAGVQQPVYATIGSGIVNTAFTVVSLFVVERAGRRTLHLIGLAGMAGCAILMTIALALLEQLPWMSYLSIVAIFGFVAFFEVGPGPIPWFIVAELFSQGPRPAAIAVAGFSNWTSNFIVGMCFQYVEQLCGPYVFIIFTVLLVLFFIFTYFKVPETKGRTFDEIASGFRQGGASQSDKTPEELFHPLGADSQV

CC1(C)[C@H]2CC[C@@H](CNc3nc(NCCc4c[nH]cn4)nc(Nc4ccc(Oc5ccccc5)cc4)n3)[C@@H]1C2
inhibition [1]: 1.23%
inhibition [2]: -1.54%
inhibition [3]: -1.61%

CCC(NC[C@@H](O)[C@H](Cc1ccccc1)NC(=O)c1cc(C2CCCC2)cc(N2CCCC2=O)c1)c1cccc(Cl)c1 (stereo partly drawn)
inhibition [1]: 2.16%
inhibition [2]: 2.04%
inhibition [3]: 4.65%

CCc1cn2c3c(cc(C(=O)N[C@@H](Cc4ccccc4)[C@H](O)CNC4CCCC4)cc13)N(C)S(=O)(=O)CC2
inhibition [1]: 8.55%
inhibition [2]: 9.26%
inhibition [3]: 5.93%

COc1ccc2ncc(F)c(NC(=O)C3CCC(NCc4cc5c(F)cccc5[nH]4)CC3)c2n1 (stereo not drawn)
inhibition [1]: 77.5%
inhibition [2]: 80.8%
inhibition [3]: 77.4%

O=C(Nc1ccc2c(c1)OCCO2)c1cc(-c2cccnc2)nc2ccc(Cl)cc12
inhibition [1]: 3.75%
inhibition [2]: 1.71%
inhibition [3]: 0.65%

O=C(NCCN1CCCC1)N1CCCN(c2ncnc3cc(-c4ccc(Cl)cc4)sc23)CC1
inhibition [1]: 0.21%
inhibition [2]: 1.33%
inhibition [3]: 0.08%

Cc1nn(-c2ccccc2)c2nc(-c3ccccc3)cc(C(=O)N3CCOCC3)c12
inhibition [1]: 1.26%
inhibition [2]: 0.16%
inhibition [3]: -2.24%

O=C1C2C3SC(c4c3ccc3ccccc43)C2C(=O)N1c1ccccc1 (stereo not drawn)
inhibition [1]: -0.44%
inhibition [2]: 0.31%
inhibition [3]: -1.01%

CNC(=O)/C=C/c1cc(NC(=O)Nc2cc(C)nc3c(F)cccc23)ccc1OC
inhibition [1]: 3.93%
inhibition [2]: 2.38%
inhibition [3]: 3.44%

CCN(CC)CCCC(C)Nc1nc(C=Cc2ccc(Br)cc2)nc2cc(Cl)ccc12 (stereo not drawn)
inhibition [1]: 11%
inhibition [2]: 9.25%
inhibition [3]: 10.2%

CCCN1CCN(CC(O)CNC(=O)Nc2ccc(Br)cc2)CC1 (stereo not drawn)
inhibition [1]: 3.68%
inhibition [2]: 4.03%
inhibition [3]: 3.09%

COc1ccc(O)c(Cc2cnc3nc(N)nc(N)c3c2C)c1
inhibition [1]: 12.3%
inhibition [2]: 11.2%
inhibition [3]: 11.4%

CC(C)(C)OC(=O)NCc1ccc(Nc2nnc(-c3ccc(OCC(=O)NC[C@@H]4CC[C@H]5C[C@@H]4C5(C)C)c([N+](=O)[O-])c3)o2)cc1
inhibition [1]: 2.01%
inhibition [2]: 2.91%
inhibition [3]: 0.68%

O=C(NC1CCC(CCN2CCc3ccc(-c4cnccn4)cc3CC2)CC1)c1cccc(-n2cccn2)c1 (stereo not drawn)
inhibition [1]: 10.2%
inhibition [2]: 7.38%
inhibition [3]: 8.56%

COc1cc2nccc(Nc3ccc4c(cnn4Cc4cccc(F)c4)c3)c2cc1OC
inhibition [1]: 6.91%
inhibition [2]: 4.66%
inhibition [3]: 1.56%

CCCCC(CC)NC(=O)[C@H]1CNCCN1C(=O)CCCc1ccccc1 (stereo partly drawn)
inhibition [1]: 1.73%
inhibition [2]: 1.94%
inhibition [3]: -0.61%

CCCCCN1CCCC(CNS(=O)(=O)c2cccc(C(=O)Nc3ccc(C(F)(F)F)cc3)c2)C1 (stereo not drawn)
inhibition [1]: 0.67%
inhibition [2]: -0.91%
inhibition [3]: -0.09%

CC(C)(C)CCN1CCC(NC(=O)c2ccc(-c3cccc(C(F)(F)F)c3)s2)CC1
inhibition [1]: 1.71%
inhibition [2]: 5.61%
inhibition [3]: 3.83%

O=C(Nc1cc(Cl)cc(Cl)c1)c1cc(Cl)c(=O)n(Cc2cccc(Cl)c2)c1
inhibition [1]: 3.25%
inhibition [2]: -1.14%
inhibition [3]: -1.24%

CCOc1cc(C(C)C)ccc1C1CCN(CCCCNC(=O)c2ccc(NC(=O)c3ccc(Cl)cc3)cc2)CC1
inhibition [1]: 3.78%
inhibition [2]: 4.23%
inhibition [3]: 2.65%

CC[C@H]1CN(Cc2ccccc2Br)CC[C@H]1CCCc1ccnc2ccc(O)cc12
inhibition [1]: 3.62%
inhibition [2]: 5.03%
inhibition [3]: 2.43%

N=C(N)NC(=O)Nc1cc(F)c(Cl)c(Br)c1
inhibition [1]: 3.49%
inhibition [2]: 4.05%
inhibition [3]: -2.83%

CCCNCc1ccc(-c2ccc(CN(C(=O)c3nn(-c4ccccc4)nc3C)C(C)CN(C)C)cc2)nc1 (stereo not drawn)
inhibition [1]: 1.37%
inhibition [2]: 0.07%
inhibition [3]: 6.31%

COCCOc1ccc(C(F)(F)F)cc1NC(=O)Cc1c(F)cccc1Cl
inhibition [1]: 11.3%
inhibition [2]: 8.21%
inhibition [3]: 6.01%

CN(C)CCCOc1ccc(CNCC(C)(C)c2nc(-c3ccc(Cl)c(O)c3)c(-c3ccncc3)[nH]2)cc1
inhibition [1]: 3.39%
inhibition [2]: 1.89%
inhibition [3]: 2.83%

N#Cc1cc(C(=O)Nc2ccccc2)c(N)nc1SCC(=O)NC(c1ccccc1)c1cccs1 (stereo not drawn)
inhibition [1]: 4.19%
inhibition [2]: 1.36%
inhibition [3]: 4.48%

O=C(Nc1ccc(Br)cc1)N1CCC(n2c(-c3ccccc3)nc3cccnc32)CC1
inhibition [1]: 2.24%
inhibition [2]: 1.56%
inhibition [3]: 4.12%

N#Cc1cncc(-c2nc3c(N4CCCC(N)C4)cccc3n2CCNCc2ccccc2)c1 (stereo not drawn)
inhibition [1]: 6.64%
inhibition [2]: 5.11%
inhibition [3]: 8.87%

COc1ccc(Cc2cnc(N)nc2N)cc1OCCCOc1ccccc1
inhibition [1]: -0.49%
inhibition [2]: 0.92%
inhibition [3]: -0.52%

COc1ccc(Nc2ncc3c(-c4cccc(NC(=O)Cc5ccc(F)cc5)c4)c[nH]c3n2)cc1OC
inhibition [1]: 2.27%
inhibition [2]: 2.59%
inhibition [3]: 2.37%

OC(CNc1ccnc(Nc2ccc(Cl)cc2)n1)c1ccccc1C(F)(F)F (stereo not drawn)
inhibition [1]: 10%
inhibition [2]: 9.74%
inhibition [3]: 5.08%

— ChEMBL document CHEMBL3433997, “St. Jude Leishmania screening dataset” (2016)
